22 molecules from PubChem BioAssay (NCATS) can be followed below.

Experiment [1] can be described thus: qHTS of pediatric cancer cell lines to identify multiple opportunities for drug repurposing: Primary screen for U-2 OS cells (AID 1347096). Note: nearly all actives have a fitted effect of over 50% in size. The method in brief:
(§1)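 Viability after 48 h compound treatment at 37C, 500-1,000 cells/well, read as ATP luminescence with CellTiter-Glo. Primary screens used 11-point (MIPE, 0.78 nM-46 µM) or 8-point (NPC, 0.59 nM-46 µM) final concentrations; follow-up screens used 11-point dilutions.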
(qHTS replaces the single test concentration by a dilution series.)

Experiment [2] is described as follows: qHTS of pediatric cancer cell lines to identify multiple opportunities for drug repurposing: Primary screen for Saos-2 cells (AID 1347097). Note: nearly all actives have a fitted effect of over 40% in size. Note: potency is the fitted concentration of half-maximal effect. The method in brief: (§2)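 Phenotypic viability qHTS, 48 h compound exposure, CellTiter-Glo luminescence read-out; multi-concentration dosing so that potency and efficacy derive directly from the primary screen's curves.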

Experiment [3] is described as follows: qHTS of pediatric cancer cell lines to identify multiple opportunities for drug repurposing: Primary screen for SK-N-SH cells (AID 1347098).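 Note: DMSO served as neutral control and bortezomib at 2.3 µM as positive control; nearly all actives have a fitted effect of over 65% in size.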 The method in brief: (§3)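 Cells (500-1,000/well) rested 5 h, then received compounds for 48 h; metabolically active cells were measured by CellTiter-Glo luminescence. Final concentrations spanned up to 46 µM (MIPE, 11-point) or 0.59 nM-46 µM (NPC, 8-point) in primary screens, 11-point in follow-ups.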

A short description of experiment [4]: qHTS of pediatric cancer cell lines to identify multiple opportunities for drug repurposing: Primary screen for NB1643 cells (AID 1347099). Note: nearly all actives have a fitted effect of over 50% in size. Note: potency is the fitted concentration of half-maximal effect. The method in brief: as §2
Experiment [5] in a line: qHTS of pediatric cancer cell lines to identify multiple opportunities for drug repurposing: Primary screen for LAN-5 cells (AID 1347100). The method in brief: as §1
Experiment [6] in a line: qHTS of pediatric cancer cell lines to identify multiple opportunities for drug repurposing: Primary screen for BT-12 cells (AID 1347101). Note: nearly all actives have a fitted effect of over 25% in size. The procedure, abridged: as §3
Experiment [7] in a line: qHTS of pediatric cancer cell lines to identify multiple opportunities for drug repurposing: Primary screen for Rh18 cells (AID 1347102). Note: nearly all actives have a fitted effect of over 65% in size. The procedure, abridged:
as §1

A short description of experiment [8]: qHTS of pediatric cancer cell lines to identify multiple opportunities for drug repurposing: Primary screen for OHS-50 cells (AID 1347103). Note: nearly all actives have a fitted effect of over 40% in size. The method in brief:
as §3

Experiment [9] is described as follows: qHTS of pediatric cancer cell lines to identify multiple opportunities for drug repurposing: Primary screen for RD cells (AID 1347104). Note: nearly all actives have a fitted effect of over 55% in size. Note: potency is the fitted concentration of half-maximal effect. The method in brief:
as §2

Experiment [10] in a line: qHTS of pediatric cancer cell lines to identify multiple opportunities for drug repurposing: Primary screen for MG 63 (6-TG R) cells (AID 1347105). Note: nearly all actives have a fitted effect of over 50% in size. Note: potency is the fitted concentration of half-maximal effect. The method in brief: as §2

Molecules are shown by their SMILES. Results filed as inconclusive are left out. Values without a mark were called inactive. The source made the active and inactive calls. Calls come from the whole dose curve; as a rule, active = well fitted curve in the direction sought with a large enough effect; inconclusive = small, poorly fitted or top-dose-only effect, or another doubt; inactive = no such curve, though single readings can be large; an effect the other way counts as inactive or inconclusive.

As for `O=c1oc2ccccc2c(O)c1C(CC(O)c1ccc(-c2ccc(Br)cc2)cc1)c1ccccc1` (stereo not drawn), the Potency entry in experiment [1], in experiment [2], in experiment [3], in experiment [4], in experiment [5] and in [6] was “inactive” throughout. The Potency entry in experiment [7], in experiment [8] and in experiment [9] was “inactive” each time.

As for `N#CC(C#N)=Cc1ccc(O)c(O)c1`, the Potency entry in experiment [1], in [2], in [3], in experiment [4], in experiment [7] and in experiment [9] was “inactive” each time.

On to `NCC1(CC(=O)O)CCCCC1`, for which the Potency result in [1], in experiment [2], in experiment [3], in experiment [4], in experiment [5] and in [6] was “inactive” in each case. Moreover, the Potency result in experiment [7], in experiment [8] and in experiment [9] was “inactive” throughout.

For the molecule `CC(O)(CS(=O)(=O)c1ccc(F)cc1)C(=O)Nc1ccc(C#N)c(C(F)(F)F)c1` (stereo not drawn), the Potency entry in experiment [1], in experiment [3] and in [7] was “inactive” each time. Further, the Potency in experiment [2] was 23.5 µM (active); in experiment [4], 3.32 µM (active); in experiment [9], 5.9 µM (active); in experiment [10], 3.72 µM (active).

`CC1NCCOC1c1ccccc1` (stereo not drawn): the Potency result in [1], in experiment [2], in [3], in [4], in experiment [5] and in experiment [6] was “inactive” each time. In addition, the Potency entry in [8], in [9] and in experiment [10] was “inactive” in each case.

Turning to `CCC(COC(=O)c1cc(OC)c(OC)c(OC)c1)(c1ccccc1)N(C)C` (stereo not drawn), the Potency result in experiment [1], in experiment [2], in [3], in experiment [4], in experiment [9] and in experiment [10] was “inactive” throughout.

On to `N[C@@H](Cc1ccc(Oc2cc(I)c(O)c(I)c2)c(I)c1)C(=O)O`, for which the Potency result in [1], in experiment [2], in experiment [3], in experiment [4], in [5] and in experiment [6] was “inactive” in each case. For the same molecule, the Potency result in experiment [8] and in experiment [9] was “inactive” throughout.

In the case of `CCC(C(N)=O)N1CCCC1=O` (stereo not drawn), the Potency result in [1], in experiment [2], in experiment [3], in [4], in experiment [5] and in experiment [6] was “inactive” throughout. Moreover, the Potency result in experiment [7], in experiment [8] and in experiment [9] was “inactive” throughout.

As for `CC(C)=CC1C(C(=O)OCc2cccc(Oc3ccccc3)c2)C1(C)C` (stereo not drawn), the Potency result in experiment [1], in [2], in experiment [3], in experiment [4], in experiment [5] and in experiment [6] was “inactive” each time. Further, the Potency entry in experiment [9] and in experiment [10] was “inactive” each time.

For the molecule `Cc1cccc(C)c1NC(=O)CN1CCCC1=O`, the Potency entry in [1], in experiment [2], in experiment [3], in experiment [4], in experiment [5] and in [6] was “inactive” each time. In addition, the Potency result in [8], in experiment [9] and in experiment [10] was “inactive” throughout.

Turning to `CC(=O)[C@H]1CC[C@H]2[C@@H]3CC[C@H]4C[C@](C)(O)CC[C@]4(C)[C@H]3CC[C@]12C`, the Potency result in experiment [1], in [2], in experiment [3], in [4], in [5] and in experiment [6] was “inactive” in each case. Besides, the Potency result in experiment [7], in experiment [8], in [9] and in experiment [10] was “inactive” each time.

For the molecule `C#CCN(C)[C@H](C)Cc1ccccc1`, the Potency result in experiment [1], in experiment [2], in experiment [3], in experiment [4], in [5] and in experiment [6] was “inactive” in each case. Further, the Potency result in experiment [8], in experiment [9] and in experiment [10] was “inactive” each time.

`CC(=O)Nc1cc([As](=O)(O)O)ccc1O`: the Potency result in [1], in [2], in experiment [3], in experiment [4], in [5] and in experiment [6] was “inactive” in each case. Further, the Potency result in experiment [7], in experiment [8], in experiment [9] and in experiment [10] was “inactive” throughout.

With `COc1ccc(C(CN(C)C)C2(O)CCCCC2)cc1` (stereo not drawn), the Potency result in experiment [1], in experiment [2], in experiment [3], in [4], in experiment [5] and in experiment [6] was “inactive” in each case. Further, the Potency entry in experiment [8], in [9] and in experiment [10] was “inactive” throughout.

For the molecule `C=C1CC[C@@]2(O)[C@H]3Cc4ccc(O)c5c4[C@@]2(CCN3CC2CC2)[C@H]1O5`, the Potency result in [1], in experiment [2], in experiment [3], in experiment [4], in experiment [5] and in experiment [6] was “inactive” throughout. In addition, the Potency result in experiment [7], in experiment [8], in [9] and in experiment [10] was “inactive” throughout.

As to `CCN(C(C)=O)c1cccc(-c2ccnc3c(C#N)cnn23)c1`, the Potency result in experiment [1], in experiment [3], in experiment [4], in experiment [5], in [6] and in experiment [7] was “inactive” in each case. Moreover, the Potency entry in [8], in experiment [9] and in experiment [10] was “inactive” each time.

For the molecule `CN(C)CCN(C)CCc1ccc(Cl)c(Cl)c1`, the Potency result in experiment [1], in [2], in experiment [5], in experiment [6] and in experiment [10] was “inactive” in each case.

`CCOP(=S)(OCC)Oc1cc(C)nc(C(C)C)n1`: the Potency result in experiment [1], in [3], in experiment [4], in experiment [5], in [6] and in experiment [7] was “inactive” each time. The Potency entry in experiment [8], in [9] and in [10] was “inactive” each time.

Take `CCCN1CCC[C@@H]2Cc3nc(N)ncc3C[C@H]21`: the Potency result in experiment [1], in experiment [3], in experiment [4], in experiment [5], in [6] and in experiment [8] was “inactive” throughout. The Potency result in experiment [9] was “inactive”.

Consider `C#CCOC(C(=O)OCCN(C)C)(c1ccccc1)c1ccccc1`, for which the Potency result in [1], in experiment [3], in experiment [4], in experiment [5], in [6] and in [7] was “inactive” throughout. The Potency entry in [8], in experiment [9] and in experiment [10] was “inactive” throughout.

Consider `O=C1NCN(c2ccccc2)C12CCN(CC1COc3ccccc3O1)CC2` (stereo not drawn), for which the Potency entry in experiment [1], in experiment [3], in experiment [4], in experiment [5], in experiment [6] and in [8] was “inactive” each time. Moreover, the Potency entry in [9] was “inactive”.

Turning to `CC[C@@H](CO)NC(=O)[C@@H]1C=C2c3cccc4[nH]cc(c34)C[C@H]2N(C)C1`, the Potency result in [1], in experiment [3], in experiment [4], in [5], in experiment [6] and in [7] was “inactive” in each case. For the same molecule, the Potency result in [8], in experiment [9] and in [10] was “inactive” each time.
